Compound activity from PubChem.
Shown are actives, neighbours in structure and some others; about 21% of the full set was active somewhere.
Pf growth 48h = inhibits P. falciparum growth in the first generation, 48 h | P. falciparum luciferase growth in erythrocytes, 48 h | 310,000 tested, 5.9% active | Potency, µM (titrated, usually from 28.7 µM), without a hit: top-dose activity change, negative = inhibition, actives largely listed as inhibitors; note: potency is the fitted concentration of half-maximal effect; % is set by controls: 0 for no effect and ±100 for the full control effect
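Firefly luciferase activity from engineered P. falciparum reports growth; inhibitors lower the luminescent signal. Cultures contained 2% hematocrit erythrocytes at 0.1% final parasitemia.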
NS1 function inh = influenza NS1 inhibition | Potency, µM (highest dose often 46.1 µM), without a hit: at the top dose activity, positive = more growth | 270,000 tested, 0.4% active; calls by dose curve; note: potency is the fitted concentration of half-maximal effect; actives are rising curves; nearly all actives have a fitted effect of over 50% in size
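OD600 was taken as the measure of yeast growth restored by compound in an NS1-expressing S. cerevisiae strain. Cells had been washed out of glucose medium and diluted 1:100 into galactose -URA medium, pH 6.0.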
FBPA Giardia inh = blocks Giardia fructose-bisphosphate aldolase activity | 290,000 tested, 0.71% active | Potency, µM (doses to about 59.6 µM), for the others: at the highest dose activity, negative = inhibition, most hits filed as inhibitors | purified Giardia FBPA | A8B2U2; note: potency is the fitted concentration of half-maximal effect; % is set by controls: 0 for no effect and ±100 for the full control effect; nearly all actives have a fitted effect of over 55% in size
Target sequence (A8B2U2 whole entry, looked up): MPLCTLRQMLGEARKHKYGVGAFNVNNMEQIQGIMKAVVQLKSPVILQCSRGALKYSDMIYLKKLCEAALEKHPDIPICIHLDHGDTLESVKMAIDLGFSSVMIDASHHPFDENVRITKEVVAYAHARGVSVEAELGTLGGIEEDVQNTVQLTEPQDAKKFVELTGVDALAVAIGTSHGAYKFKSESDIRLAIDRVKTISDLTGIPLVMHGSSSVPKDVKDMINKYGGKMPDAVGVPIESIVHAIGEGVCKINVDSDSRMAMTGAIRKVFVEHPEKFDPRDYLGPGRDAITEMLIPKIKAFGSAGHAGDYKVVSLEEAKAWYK
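Giardia FBPA (40 nM reagent) was preincubated 10 min at RT with compound (up to 57.5 uM final), then substrate plus GAPDH/TPI/NAD/arsenate coupling system with diaphorase/resazurin was added; resorufin fluorescence (525/598 nm) was read after 20 min.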
Shiga inhibitor = Shiga toxin inhibition; inhibition, % at 38.7 µM; Vero cells, Shiga toxin protein synthesis inhibition reporter; 290,000 tested, 9.2% active; in the data active = inhibition mostly above about 28%, no sharp cut-off; inactive = mostly below about 43%; note: 0% is about no effect
Pf growth 96h = inhibits malaria parasite growth, 96 h. AID 504834. 320,000 tested, 6.9% active. P. falciparum luciferase reporter growth, 96 h. Potency, µM (doses to about 28.7 µM), for inactives: at the top dose activity change, negative = inhibition, actives largely listed as inhibitors; note: potency is the fitted concentration of half-maximal effect; % is set by controls: 0 for no effect and ±100 for the full control effect
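96 h incubation, 37 C, 5% CO2, of luciferase-reporter P. falciparum-infected RBCs (2% hematocrit, 0.05% parasitemia final) with test compounds; endpoint luminescence.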
CHX counter = counter-screen hit for Shiga toxin inhibitors, cycloheximide; AID 2314; max response, %; cell reporter, cycloheximide protein synthesis inhibition counterscreen; 300,000 tested, 12% active; in the data active = max response mostly above about 13%, no sharp cut-off; inactive = mostly below about 14%; note: read at 38.3 µM for the half of the compounds with a filed dose; 0% is about no effect
* hit, by the source's call; i = inactive; u = inconclusive; x = not tested or not shown; [ ] = remark or other dose. Unless noted, calls come from the whole dose curve; as a rule, active = well fitted curve in the direction sought with a large enough effect; inconclusive = small, poorly fitted or top-dose-only effect, or another doubt; inactive = no such curve, though single readings can be large; an effect the other way counts as inactive or inconclusive.

SMILES	Pf growth 48h	NS1 function inh	FBPA Giardia inh	Shiga inhibitor	Pf growth 96h	CHX counter
CC(C)CNc1nc(N)c([N+](=O)[O-])c(N2CCCCCC2)n1	u	-92%	6%	1	10µM*	-4
Cc1c(Cl)cccc1NC(=S)N(Cc1cccs1)C1CCCC1	-3%	-11%	-3%	13	u	16*
O=C(Nc1nccs1)C1Cc2ccccc2CN1S(=O)(=O)c1ccc(F)cc1 (stereo unspecified)	291%	-6%	0%	94*	i	48*
COC(=O)C1(O)CC(CC(C)C)=NN1C(=O)c1ccccc1 (stereo unspecified)	11%	1%	1%	27	0.29µM*	9
O=C(N/N=C\c1ccc([N+](=O)[O-])o1)C1COc2ccccc2O1 (stereo unspecified)	u	x	-19%	67*	-18%	22*
Cc1ccc(N2CN=C3SCC(=O)N3C2)cc1C	4%	-1%	3%	43	u	22*
CC(C)CCCC(C)C1CCC2C3CC=C4CC(O)CC[C@@]4(C)C3CC[C@@]12C (stereo partly specified)	x	x	7%	x	x	x
O=C(NCC1CCN(Cc2cccc(Cl)c2)CC1)Nc1ccccc1Cl	u	7%	4%	-3	43%	-1
COc1ccc2[nH]c3c(c2c1)CCN1C(=O)N([C@@H](C)C(=O)NCc2ccccc2OC)C(=O)[C@]31C	4.1µM*	3%	-9%	-5	7.4µM*	-1
O=C(NC(CC(=O)N1CCN(c2ccc([N+](=O)[O-])cc2)CC1)c1ccccc1)c1ccccc1Cl (stereo unspecified)	u	14%	0%	18	12µM*	-4
CN(C)CCCOC(=O)c1sc2ccccc2c1Cl	20%	1%	-3%	59*	90%	39*
O=C(CN1C(=O)c2cccc3cccc1c23)NC1CCCCC1	4%	6%	x	19	0%	-6
Cc1ccc(-c2csc3nc(CN(C)Cc4ccccc4)[nH]c(=O)c23)cc1	12µM*	x	-1%	11	4.1µM*	15
Cc1nnc(SCC(=O)N2CCC(C(N)=O)CC2)s1	-2%	5%	5%	2	-14%	-3
COc1ccc(-c2csc(N(CCCN(C)C)C(=O)c3ccccc3C)n2)cc1	22%	-19%	u	-11	0%	-10
Cc1ccccc1NC(=O)OCc1ccccc1	33%	-10%	4%	59*	u	28*
COc1ccc(-c2csc(Nc3ccc(C)cn3)n2)cc1	10%	0%	u	7	75%	11
CC(C)=CCC/C(C)=C/CO/N=C1/[C@H]2O[C@@H]2[C@@H](O)[C@H]2[C@H]1CCn1c(=O)n(-c3ccccc3)c(=O)n12	x	x	3%[12.9 µM]	x	x	x
O=C(CSc1nccc(=O)[nH]1)NCc1ccc(Cl)cc1	23%	x	13%	-8	66%	-2
CN(C)C=NC(=O)c1[nH]c2ccc(Cl)cc2c1-c1ccccc1	u	3%	-7%	-8	-7%	5
Cc1ccc2nc(NC(=S)NC(=O)c3ccco3)sc2c1	138%	20%	-29%	138*	399%	67*
COc1ccc(CNC(=O)[C@H](Cc2c[nH]c3ccccc23)NC(=O)[C@@H]2Cc3ccccc3CN2)cc1	u	4%	u	-3	u	-4
O=C(CS(=O)(=O)c1ccc(Cl)cc1)Nc1nnc(-c2cccs2)o1	-13%	-13%	x	0	4%	3
C=COC(=O)CSc1nc(-c2cccs2)ccc1C#N	54%	1%	-7%	38	28%	31*
O=C(NCc1ccccc1)N1CCC(Cc2ccccc2)CC1	-11%	13%	-3%	-9	251%	-4
SMILES	Pf growth 48h	NS1 function inh	FBPA Giardia inh	Shiga inhibitor	Pf growth 96h	CHX counter
O=C(Nc1cccc(S(=O)(=O)N2CCCC2)c1)c1cccnc1	3%	16%	x	-31	19%	-2
CCCN(CC(=O)Nc1cccc(Br)c1)CC(=O)Nc1ccc(F)c(F)c1F	u	-10%	-12%	-11	3.7µM*	-2
COc1ccc(CC2(CO)CCN(S(=O)(=O)N(C)C)CC2)cc1	25%	-8%	2%	19	5.9µM*	-2
CCOC(=O)C1CCN(CC(=O)c2c(C)[nH]c3cc(C)ccc23)CC1	-30%	-2%	-8%	3	89%	-5
O=C(CC(Nc1ccccc1)C(=O)O)c1ccccc1 (stereo unspecified)	174%	-56%	-12%	139*	x	37*
Cc1ccc2nc3c(cc(C(=O)NCC4CCCO4)c(=N)n3CC3CCCO3)c(=O)n2c1 (stereo unspecified)	45%	12%	9%	-5	54%	-3
Cc1ccc2c(c1)nnn2C1CCN(CC(=O)N(c2ccccc2)c2ccccc2)CC1	6.6µM*	-5%	1%	-4	12µM*	-1
O=C(c1cc2ccccc2oc1=O)N(Cc1cccs1)Cc1ccccc1Cl	u	6%	-8%	60*	-20%	45*
C/C(=N\NC(=O)c1nn(C)c(C)c1Br)c1cccc(NC(=O)c2ccoc2C)c1	14%	8%	3%	24*	u	46*
S=C(NCC1CCCO1)Nc1ccc(Cl)cc1 (stereo unspecified)	14%	29%	4%	56	90%	16*
CCOc1ccc(C(=O)Nc2cc3c(cc2N2CCCC2)n(CC)c(=O)n3CC)cc1OCC	u	-4%	u	-11	12µM*	-3
COc1cccc(/C=C/C(=O)OCC(=O)c2ccc(C)c(C)c2)c1OC	-24%	x	x	x	-22%	x
CC1(C)CC(NC(=O)c2ccccc2)CC(C)(C)N1	-3%	18%	14%	-7	u	-4
CCNc1nc(NC(C)CC)nc(ON=C(C)C)n1 (stereo unspecified)	1.5µM*	-3%	4%	19	13µM*	-1
C=C1CC[C@@H]2O[C@@]2(C)CC[C@H]2[C@H]1CC2(C)C	x	x	12%	x	x	x
CCC(=C(c1ccc(OC)cc1)c1ccc(OC)cc1)c1cn(CC(O)CN2CCN(C)CC2)c2ccccc12 (stereo unspecified)	9.3µM*	17%	-8%	-27	x	-6
CC(C)C(C)(C#N)NC(=O)CSc1nc2scc(-c3ccco3)c2c(=O)n1-c1ccccc1 (stereo unspecified)	9.3µM*	-3%	-4%	-12	u	-1
O=C(C1CCC(CNc2c(N3CCCC3)c(=O)c2=O)CC1)N1CCc2ccccc21 (stereo unspecified)	u	-3%	4%	5	-7%	-3
CN(C)CCNC(=O)CNC(=S)N(CCCN1CCOCC1)Cc1cccs1	i	x	2%	-12	-18%	-6
O=C(c1cc(C(=O)N2CCOCC2)c2nc3ccccc3n2c1)c1cc(Cl)cc(Cl)c1O	u	7%	0%	2	7%	0
Clc1cccc2sc(N3CCN(c4ccccc4)CC3)nc12	49%	-42%	-2%	19	-1%	17
COC(C[C@@H](O)C[C@H](O)COCc1ccccc1)OC	46%	-1%	7%	-8	60%	-11
CCN(c1ccccc1)S(=O)(=O)c1ccc(Cl)c(NC(=O)CSc2nncn2C)c1	u	-6%	1%	-4	8.3µM*	-1
CSc1nnc2c(n1)OC=Nc1ccc(Br)cc1-2	-10%	-3%	1%	57	-1%	-1
COc1ccc(CNC(=O)CCC(=O)Nc2nnc(C(F)(F)F)s2)cc1	7%	1%	2%	-7	56%	-2
